The list is not random: actives were taken first. Their share in the collection is about 2.2%.
VACV mCherry inh: vaccinia inhibition (mCherry reporter); Potency, µM (titrated, usually from 36.5 µM), for the others: top-dose activity change, negative = inhibition, most hits filed as inhibitors; Vaccinia virus mCherry reporter infection, fluorescence; 0.63% of 310,000 active; AID 720579; calls by dose curve; tested in A549 cells; note: nearly all actives have a fitted effect of over 35% in size
Giardia FBPA inh-1: inhibitors of Giardia lamblia fructose-1,6-bisphosphate aldolase; A8B2U2; purified Giardia FBPA; Potency, µM (highest dose often 59.6 µM), without a hit: at the top dose activity, negative = inhibition, hits mostly inhibitors; 0.71% of 290,000 active; AID 2451; note: nearly all actives have a fitted effect of over 55% in size
Target sequence (A8B2U2 whole entry, looked up): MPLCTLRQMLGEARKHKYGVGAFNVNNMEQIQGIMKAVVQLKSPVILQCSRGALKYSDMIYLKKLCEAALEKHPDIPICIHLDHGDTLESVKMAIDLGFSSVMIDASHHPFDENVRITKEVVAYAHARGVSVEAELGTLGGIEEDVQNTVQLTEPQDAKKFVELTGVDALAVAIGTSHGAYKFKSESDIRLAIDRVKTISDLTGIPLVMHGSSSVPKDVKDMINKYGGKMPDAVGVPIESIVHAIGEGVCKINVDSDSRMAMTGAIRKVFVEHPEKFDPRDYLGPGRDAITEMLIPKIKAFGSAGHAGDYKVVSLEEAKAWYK
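Giardia FBPA (40 nM reagent) was preincubated 10 min at RT with compound (up to 57.5 uM final), then substrate plus GAPDH/TPI/NAD/arsenate coupling system with diaphorase/resazurin was added; resorufin fluorescence (525/598 nm) was read after 20 min.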
Vaccinia Venus: vaccinia inhibition (Venus reporter) | Vaccinia virus Venus reporter expression, fluorescence | Potency, µM (top dose mostly 36.5 µM), for inactives: at the top dose activity change, negative = inhibition, usual class: inhibitors | 0.46% of 330,000 active | AID 720580; calls by dose curve; tested in A549 cells; note: nearly all actives have a fitted effect of over 30% in size
FMDV antiviral: foot and mouth disease virus antiviral activity | AID 1159524 | FMDV antiviral cell-based qHTS | 1.2% of 410,000 active | Potency, µM (top dose mostly 57.9 µM), without a hit: top-dose activity change, negative = inhibition, most hits filed as inhibitors; calls by dose curve; tested in HEK293T cells; note: read-out not given here; nearly all actives have a fitted effect of over 45% in size
Giardia growth: inhibitors of Giardia lamblia growth; shares compounds with Giardia FBPA inh-1; Giardia lamblia trophozoite growth inhibition; Potency, µM (top dose mostly 57.5 µM), inactives show at the top dose activity change, negative = inhibition, usual class: inhibitors; 5% of 1,500 active; AID 2785;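 note: trophozoites exposed to compound for 48 h at 37 °C; nearly all actives have a fitted effect of over 70% in size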
Mammalian tox: toxic to mammalian cells in Giardia aldolase counter-screen. shares compounds with Giardia FBPA inh-1. mammalian cell viability counter-screen, qHTS. Potency, µM (series often up to 57.5 µM), inactives show at the highest dose viability change, negative = toxicity, hits mostly inhibitors. 4% of 1,500 active. AID 2786;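 note: Chinese hamster ovary cells used as mammalian cytotoxicity surrogate; viability measured as cellular ATP by luminescence; compound exposure lasted 48 h before reading; nearly all actives have a fitted effect of over 60% in size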
Giardia FBPA inh-2: confirmation of Giardia fructose-bisphosphate aldolase inhibitors. Potency, µM (highest dose often 57.5 µM), for the others: top-dose activity change, negative = inhibition, actives largely listed as inhibitors. shares compounds with Giardia FBPA inh-1. purified Giardia aldolase enzyme activity, qHTS. AID 2787. 5% of 1,500 active; note: nearly all actives have a fitted effect of over 45% in size
Rabbit aldolase: selectivity test for Giardia aldolase inhibitors: rabbit aldolase. shares compounds with Giardia FBPA inh-1. Rabbit muscle FBPA enzyme inhibition, selectivity counter-screen. 4% of 1,500 active. Potency, µM (highest dose often 57.5 µM), for inactives: at the highest dose activity, negative = inhibition, hits mostly inhibitors; note: nearly all actives have a fitted effect of over 60% in size
Target sequence (P00883 whole entry, looked up): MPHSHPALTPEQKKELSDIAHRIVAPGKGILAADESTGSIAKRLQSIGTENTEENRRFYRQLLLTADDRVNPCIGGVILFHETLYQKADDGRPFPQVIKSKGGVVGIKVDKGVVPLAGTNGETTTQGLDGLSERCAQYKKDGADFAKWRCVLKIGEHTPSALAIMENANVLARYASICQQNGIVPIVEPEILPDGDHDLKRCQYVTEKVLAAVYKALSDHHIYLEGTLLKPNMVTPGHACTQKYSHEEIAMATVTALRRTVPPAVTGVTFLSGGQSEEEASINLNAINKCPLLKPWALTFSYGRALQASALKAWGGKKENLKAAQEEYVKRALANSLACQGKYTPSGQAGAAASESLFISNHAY
GAPDH coupling: GAPDH inhibition flagged for Giardia aldolase hits; shares compounds with Giardia FBPA inh-1; GAPDH coupling enzyme counterscreen, biochemical, qHTS; Potency, µM (doses to about 57.5 µM), for the others: top-dose activity change, negative = inhibition, most hits filed as inhibitors; 6% of 1,500 active; note: nearly all actives have a fitted effect of over 55% in size
* = called active by the depositor; i = inactive; ? = inconclusive; nt = no result shown; [ ] = another dose, or the depositor's remark. Unless noted, calls come from the whole dose curve; as a rule, active = well fitted curve in the direction sought with a large enough effect; inconclusive = small, poorly fitted or top-dose-only effect, or another doubt; inactive = no such curve, though single readings can be large; an effect the other way counts as inactive or inconclusive. % is set by controls: 0 for no effect and ±100 for the full control effect; potency is the fitted concentration of half-maximal effect.

SMILES | VACV mCherry inh | Giardia FBPA inh-1 | Vaccinia Venus | FMDV antiviral | Giardia growth | Mammalian tox | Giardia FBPA inh-2 | Rabbit aldolase | GAPDH coupling
C=CCNCCCOc1ccc(Cl)cc1C(C)(C)C | -27% | 18µM* | -18% | -12% | 7% | -25% | -15% | -14% | -16%
CCN(CC)S(=O)(=O)c1cc(OC)ccc1N=Nc1ccc(O)c2ncccc12 | ? | ? | ? | -20% | -14%[38.3 µM] | 29µM* | ? | -19% | ?
COc1ccc(CN2CCOc3ccc(CN4CCC(O)(c5cccnc5)CC4)cc3C2)cc1OC | -19% | nt | -18% | -28% | nt | nt | nt | nt | nt
CCNc1nc(C(=O)O)nc(N2CCOCC2)n1 | -7% | 22µM* | 0% | 8% | 18%[10.4 µM] | 4% | -5% | 1% | 8%
Cc1ccc(C)c(NC(=O)Cn2c(=O)n(CCCS(=O)(=O)C3CCCCC3)c(=O)c3ccccc32)c1 | -8% | nt | -9% | -5% | nt | nt | nt | nt | nt
O=C(NC1CCCCC1)c1cccnc1C(=O)O | nt | 5.6µM* | nt | -17% | 10% | 6% | 6% | 11% | 13%
COC(=O)Nc1sc2c(c1C(N)=O)CCC(C)C2 (configuration not stated) | -25% | 8.9µM* | -7% | -1% | -14%[38.3 µM] | 8% | ? | ? | ?
Cc1[nH]n(-c2ccccc2)c(=O)c1/C=N/O | -1% | 16µM* | -9% | nt | ? | -5% | -14% | 2% | 9%
CCCCCn1c(Sc2ncccn2)nc2c1c(=O)[nH]c(=O)n2C | nt | -6% | -1% | -16% | nt | nt | nt | nt | nt
CCOc1ccc(NC(=S)NC(=O)c2cccnc2)c([N+](=O)[O-])c1 | -3% | 8.9µM* | -22% | -14% | 35µM* | 22% | 0% | -4% | -20%
Cc1cccc(NC(=S)Nn2cnnc2)c1C | -14% | 7.9µM* | 2% | 1% | ? | 5% | 7% | 3% | 17%
CC(C)C(NS(C)(=O)=O)c1nnc2n1CCN(Cc1ccc3cccnc3c1)CC2 (configuration not stated) | -5% | nt | -1% | 9% | nt | nt | nt | nt | nt
CCOc1ccc(NC(=O)CC(NCc2ccccn2)C(=O)O)cc1 (configuration not stated) | i | 5µM* | -7% | -4% | -14%[38.3 µM] | 22% | 13% | -5% | -25%
CCn1c(-c2ccccc2F)nc2cc(NC(C)=O)cc(C(=O)N3CCNC(=O)C3CC(=O)OC)c21 (configuration not stated) | -14% | nt | -10% | -14% | nt | nt | nt | nt | nt
O=C(O)CC1S/C(=N/N=C/c2ccccn2)NC1=O (configuration not stated) | nt | 18µM* | nt | 7% | 15% | 12% | 18% | 4% | 8%
N#CC1=C(N)N(c2ccccc2)C(c2cccc([N+](=O)[O-])c2)C1(C#N)C#N (configuration not stated) | -12% | 10% | 0% | ? | nt | nt | nt | nt | nt
O=C(Nc1ccccc1N1CCOCC1)c1ccccc1[N+](=O)[O-] | nt | 6% | nt | -11% | nt | nt | nt | nt | nt
COc1ccc(N2C(=O)[C@@H]3C[C@H]2CN3Cc2cccn2-c2nccs2)cc1Cl | -5% | nt | -16% | 4% | nt | nt | nt | nt | nt
O/N=C/c1ccc2cccc(O)c2n1 | nt | 7.1µM* | nt | 27% | 9%[10.4 µM] | -10% | 2µM* | -29% | -28%
Cc1ccc(Cl)cc1N1CCN(CCCNc2ncnc3onc(-c4ccc(Cl)cc4)c23)CC1 | -17% | nt | -11% | -22% | nt | nt | nt | nt | nt
c1cnc(N2CCN(c3nc4ccccc4n4cnnc34)CC2)nc1 | nt | 7% | nt | 9% | nt | nt | nt | nt | nt
NC(=O)C1(N2CCCCC2)CCN(C(=S)Nc2ccc(S(N)(=O)=O)cc2)CC1 | i | 7.9µM* | -8% | 13% | 87% | -3% | -23% | -15% | -20%
Cc1c(N=C2C=C(Br)C(=O)C(Br)=C2)c(=O)n(-c2ccccc2)n1C | -13% | 14µM* | -3% | 2% | -12%[10.4 µM] | 0% | ? | -27% | ?
Nn1c(SCC(=O)Nc2ccccc2C(F)(F)F)nncc1=O | -21% | 20µM* | -4% | -6% | -13%[10.4 µM] | 10% | 1% | -1% | 8%
Cc1cccc(N(CC(=O)N/N=C/c2cc([N+](=O)[O-])ccc2Cl)S(C)(=O)=O)c1C | nt | 18µM* | ? | 0% | -3%[38.3 µM] | 1% | -16% | -17% | ?
SMILES | VACV mCherry inh | Giardia FBPA inh-1 | Vaccinia Venus | FMDV antiviral | Giardia growth | Mammalian tox | Giardia FBPA inh-2 | Rabbit aldolase | GAPDH coupling
COc1ccc(NC(=O)COc2ccccc2C(=O)Nc2ccccc2)cc1 | -14% | nt | -10% | nt | nt | nt | nt | nt | nt
CCOc1ccc(Nc2nc(N)c(C(=O)c3ccccc3Cl)s2)cc1 | -25%[7.34 µM] | nt | -22%[7.34 µM] | 18% | nt | nt | nt | nt | nt
Cc1oc2c(O)c(O)ccc2c(=O)c1-c1ccccc1 | ? | 11µM* | ? | -16% | 6% | -1% | -27% | ? | -22%
O=C(CCN1CCCCC1)Nn1c(=S)[nH]c2ccccc2c1=O | nt | 22µM* | nt | 0% | ? | 11% | 1% | 12% | 5%
O=C(Nc1nc2ccccc2s1)c1cnccn1 | -13% | 6% | -15% | nt | nt | nt | nt | nt | nt
CN(CCC#N)C(=S)NC(=O)c1ccc(S(=O)(=O)N2CCOCC2)cc1 | i | 16µM* | -6% | -17% | 8% | -1% | 6% | 9% | 15%
CC(C)c1ccc(S(=O)(=O)/N=C2/C=C(Sc3ncn[nH]3)C(=O)c3ccccc32)cc1 | 11µM* | 0.45µM* | ? | 22µM* | 7.1µM* | 25µM* | 3.5µM* | 16µM* | 3.5µM*
COc1ccc(-c2nc3cc(F)ccc3cc2CN(C(=O)c2cccc(OC)c2)C2CC2)cc1 | -1% | nt | -10% | -11% | nt | nt | nt | nt | nt
CCN1CCN(CC(=O)N/N=C/c2cc(Br)cs2)CC1 | nt | 18µM* | nt | -2% | 15% | 22% | 2% | 5% | 10%
CCC(NC(=O)NNC(N)=S)(C(F)(F)F)C(F)(F)F | ? | 20µM* | 28µM* | -7% | 17% | 9% | 6% | 3% | 7%
COc1ccc[n+](CC(=O)c2ccc(F)cc2)c1 | -16% | nt | -7% | nt | nt | nt | nt | nt | nt
Cc1cc(C)c2c(n1)SCCN2C(=O)Nc1ccc(C(=O)Nc2cc(Cl)ccc2C)cc1 | -14% | nt | -7% | -10% | nt | nt | nt | nt | nt
CC(=O)Nc1ccc(C(=O)OCC(=O)N(c2ccccc2)C2CCS(=O)(=O)C2)cc1 (configuration not stated) | nt | nt | nt | 2% | nt | nt | nt | nt | nt
CC(=O)c1c(NC(=O)C(C)C)nc(C)nc1-c1ccccc1 | nt | -20% | 13% | -19% | nt | nt | nt | nt | nt
O=C(Nc1ccc(N2CCOCC2)c(Cl)c1)c1ccc(Cl)cc1 | -9% | 16µM* | 6% | ? | ? | -1% | ? | ? | ?
O=C(CNCC1CCCO1)NCc1ccco1 (configuration not stated) | -14% | 16µM* | -11% | 9% | ? | 4% | 2% | 8% | 7%
COC(=O)c1sc(NC(=S)NC(=O)c2cccc(Br)c2)nc1C | nt | 11µM* | nt | 50% | 53% | -1% | 8% | 5% | 19%
CCN(c1ccccc1)S(=O)(=O)c1ccc(C(=O)Nc2nnc(C3CC3)o2)cc1 | -28% | 8.9µM* | -28% | -17% | 45µM* | -19% | -1% | 12% | 5%
CC(C)(O)C#Cc1ccc(C(=O)NCCN2Cc3ccccc3OC(c3ccccc3F)C2)o1 (configuration not stated) | -10% | nt | 1% | -10% | nt | nt | nt | nt | nt

Screening results: PubChem, National Center for Advancing Translational Sciences (NCATS)
